Results on ten compounds are retold here after PubChem BioAssay (Tox21).

Assay [1] is described as follows: qHTS assay to identify small molecule antagonists of the sonic hedgehog signaling (Shh) pathway (AID 1259369; calls by dose curve; also: nearly all actives have a fitted effect of over 45% in size; also: potency is read from the fitted curve at half-maximal effect). In short, it runs like this: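 Cells are plated and held 4hr at 37 C, compounds (DMSO) are pinned in, conditioned medium is added to stimulate the pathway, and after 24hr luciferase reagent is added for 30min before luminescence is read.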
In general terms: In qHTS, concentration-response curves come from the screen itself.

The nature of assay [2]: qHTS assay to identify small molecule agonists of the androgen receptor (AR) signaling pathway in the presence of an antagonist - cell viability counter screen (AID 1259379). Also: nearly all actives have a fitted effect of over 25% in size. Also: potency is read from the fitted curve at half-maximal effect. In short, it runs like this: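 Cytotoxicity is assessed by CellTiter-Fluor in MDA-kb2 cells carrying an MMTV-driven luciferase reporter. Cells receive 3.0uM nilutamide plus compounds at 15 concentrations and incubate 16 hr at 37C without CO2 before fluorescence reading.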

A short description of assay [3]: qHTS assay to identify small molecule agonists of the estrogen receptor beta (ER-beta) signaling pathway - cell viability counter screen (AID 1259380). Also: nearly all actives have a fitted effect of over 30% in size. Also: potency is read from the fitted curve at half-maximal effect. An outline of the steps:
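Cytotoxicity is measured in parallel with the reporter screen: after 16 hr compound exposure at 37C and a 2 hr LiveBLAzer step, CellTiter-Glo is added to the same ER-beta-UAS-bla HEK293T wells and luminescence read after 30 min.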

A short description of assay [4]: qHTS assay to identify small molecule antagonists of the estrogen receptor beta (ER-beta) signaling pathway - cell viability counter screen (AID 1259382). Also: nearly all actives have a fitted effect of over 55% in size. Also: potency is read from the fitted curve at half-maximal effect. An outline of the steps: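 Cytotoxicity counter screen multiplexed with the beta-lactamase antagonist assay: GripTite HEK293T ER-beta-bla cells were treated 16 hr with test chemicals in the presence of 1nM 17-beta-estradiol, and viability was measured by CellTiter-Glo.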

Assay [5] is described as follows: qHTS assay to identify small molecule agonists or antagonists of the thyroid stimulating hormone receptor (TSHR) signaling pathway - wild type cell line counter screen (AID 1259384; calls by dose curve). In short, it runs like this: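 Wild-type Hek293 cells, 800/well, 18 h at 37C, then compound with Ro20-1724 for 30 min RT. cAMP by HTRF (cAMP-d2/anti-cAMP cryptate), 1 h RT, fluorescence read. 15 concentrations, triplicates.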

For assay [6], the target named is Thyrotropin receptor (Homo sapiens) (UniProt P16473). The assay is described as follows: qHTS assay to identify small molecule antagonists of the thyroid stimulating hormone receptor (TSHR) signaling pathway (AID 1259385; calls by dose curve; also: nearly all actives have a fitted effect of over 20% in size). An outline of the steps:
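TSHR-HEK293 cells (800/well) plated 18 h, then compounds with Ro20-1724 and TSH at 1.5 ng/mL final, 30 min at room temperature. cAMP quantified by HTRF (cAMP-d2/anti-cAMP-cryptate, 1 h); 15 concentrations in triplicate.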

Assay [7] in a line: qHTS assay to identify small molecule agonists of the estrogen receptor alpha (ER-alpha) signaling pathway in the presence of an antagonist - cell viability counter screen (AID 1259386).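 Also: cells exposed to compounds for 22 h at 37 °C before the viability read; nearly all actives have a fitted effect of over 30% in size.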 Also: potency is read from the fitted curve at half-maximal effect. In short, it runs like this:
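Cytotoxicity was measured in parallel with the ERE-luciferase agonist screen, in the same wells. The cells were VM7Luc4E2, which endogenously express ER-alpha, and treatment was with compounds plus 10.0nM ICI-182,780 for 22hr.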

Assay [8] has as its target Progesterone receptor (Homo sapiens) (UniProt P06401). The assay is described as follows: qHTS assay to identify small molecule antagonists of the progesterone receptor (PR) signaling pathway (AID 1346795; active = well fitted inhibition curve with a large enough effect in the signal ratio in the repeat runs, not every such curve was filed as active; the % refers to the signal ratio; also: potency is read from the fitted curve at half-maximal effect). An outline of the steps:
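Read-out is fluorescence from the LiveBLAzer B/G FRET substrate, cleaved by a UAS-controlled beta-lactamase in PR-UAS-bla HEK293T cells after 16 hr exposure to compound plus 1 nM promegestone (final), followed by 2 hr at room temperature.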

Assay [9] is described as follows: qHTS assay to identify small molecule antagonists of the progesterone receptor (PR) signaling pathway - cell viability counter screen (AID 1346798). Also: nearly all actives have a fitted effect of over 50% in size. Also: potency is read from the fitted curve at half-maximal effect. In short, it runs like this: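 HEK293T PR-UAS-bla, 2% charcoal-stripped FBS; 4 hr pre-plate; cpd + R5020, 16 h 37C; LiveBLAzer read first; then CellTiter-Glo 30 min RT, luminescence.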
Assay [10] in a line: qHTS assay to identify small molecule agonists of the progesterone receptor (PR) signaling pathway - cell viability counter screen (AID 1346799; calls by dose curve; also: nearly all actives have a fitted effect of over 45% in size; also: potency is read from the fitted curve at half-maximal effect). An outline of the steps: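 Luminescence from CellTiter-Glo, added after the beta-lactamase FRET read in the same wells, gave cytotoxicity in PR-UAS-bla HEK293T cells treated with compounds for 16 hr at 37C.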
The nature of assay [11]: qHTS assay to identify small molecule antagonists of the TGF-beta/Smad signaling pathway - cell viability counter screen (AID 1346824). Also: nearly all actives have a fitted effect of over 50% in size. In short, it runs like this: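 SBE-bla HEK 293T cells, incubated overnight, then compound plus 0.25 ng/mL TGF-beta1 (stock added) for 5 hr at 37 C. Viability was read in the same wells by CellTiter-Glo luminescence after 30 min at room temperature.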

Assay [12] is described as follows: qHTS assay to identify small molecule agonists of the TGF-beta/Smad signaling pathway - cell viability counter screen (AID 1346829). Also: top concentration of the series differs between compounds; nearly all actives have a fitted effect of over 45% in size. In short, it runs like this:
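In parallel with the Smad reporter read, viability of HEK 293T cells stably carrying SBE-bla is quantified by ATP luminescence following 5 hr compound treatment.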

A short description of assay [13]: qHTS assay to identify small molecule agonists of the TGF-beta/Smad signaling pathway (AID 1346859; active = well fitted activation curve with a large enough effect in the signal ratio in the repeat runs, not every such curve was filed as active; the % refers to the signal ratio; also: series mostly up to about 77 µM). In short, it runs like this:
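SBE-bla HEK 293T, 4,000 cells/well, plated o/n; cpd in DMSO, 5 hr, 37 C/5% CO2; B/G FRET substrate 2 hr RT; ex 405, em 460/530 nm.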

The target of assay [14] is Estrogen receptor (Homo sapiens) (UniProt P03372). In words: qHTS assay to identify small molecule agonists of the estrogen receptor alpha (ER-alpha) signaling pathway in the presence of an antagonist (AID 1259383; calls by dose curve; also: top concentration of the series differs between compounds; nearly all actives have a fitted effect of over 15% in size). An outline of the steps:
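Agonist-mode confirmation in the presence of the ER antagonist ICI-182,780 at 10.0nM final. Breast-derived VM7Luc4E2 reporter cells were exposed to compounds for 22hr, and ERE-driven luciferase was quantified by luminescence.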

Assay [15] deals with Progesterone receptor (Homo sapiens) (UniProt P06401). The assay is described as follows: qHTS assay to identify small molecule agonists of the progesterone receptor (PR) signaling pathway (AID 1346784; calls by dose curve; also: nearly all actives have a fitted effect of over 30% in size). An outline of the steps:
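Beta-lactamase reporter read-out: after 16 hr compound treatment at 37C and a further 2 hr at room temperature with LiveBLAzer B/G FRET substrate, fluorescence was measured in PR-UAS-bla HEK 293T cells grown in 2% charcoal-stripped serum.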

The target in assay [16] is Thyrotropin-releasing hormone receptor (Homo sapiens) (UniProt P34981). In words: qHTS assay to identify small molecule antagonists of the thyrotropin-releasing hormone receptor (TRHR) signaling pathway (AID 1346877; active = well fitted inhibition curve with a large enough effect in the repeat runs, not every such curve was filed as active; also: series mostly up to about 51 µM). In short, it runs like this:
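Antagonism is measured as suppression of the calcium response to 1 nM TRH in TRHR-HEK293 cells that have been dye-loaded for 2 h at 37 °C after overnight plating. Each compound is tested at 15 concentrations in triplicate.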

The target is the same in assay [17]. The assay is described as follows: qHTS assay to identify small molecule agonists of the thyrotropin-releasing hormone receptor (TRHR) signaling pathway (AID 1346891; calls by dose curve; also: series mostly up to about 58 µM). In short, it runs like this: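 Intracellular calcium rise, read as fluorescence every second for 3 min, served as the agonist signal in dye-loaded HEK293 cells expressing TRHR; each compound ran at 15 concentrations in triplicate.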

In assay [18] the target is Androgen receptor (Homo sapiens) (UniProt P10275). In words: qHTS assay to identify small molecule agonists of the androgen receptor (AR) signaling pathway in the presence of an antagonist (AID 1259381; calls by dose curve; also: nearly all actives have a fitted effect of over 15% in size). In short, it runs like this:
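Agonist-mode confirmation screen: human MDA-kb2 cells stably expressing luciferase under an MMTV promoter bearing AR and GR response elements, co-treated with 3.0uM nilutamide (final). Luminescence measured after 16hr compound incubation.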

The structures appear in SMILES notation. “And” between values parts separate entries of the source, which are not always exact repeats. Identical values can stand only once. Unmarked numbers belong to inactive results. Inconclusive results are not listed. The source made the active and inactive calls. Unless noted, calls follow the shape of the dose curve; as a rule, active = well fitted curve in the direction sought with a large enough effect in the repeat runs; inconclusive = weak or mixed curves; inactive = no such curve, though single readings can be large; an effect the other way counts as inactive or inconclusive.

Chain of Thyrotropin-releasing hormone receptor (Homo sapiens) (P34981 whole entry, looked up): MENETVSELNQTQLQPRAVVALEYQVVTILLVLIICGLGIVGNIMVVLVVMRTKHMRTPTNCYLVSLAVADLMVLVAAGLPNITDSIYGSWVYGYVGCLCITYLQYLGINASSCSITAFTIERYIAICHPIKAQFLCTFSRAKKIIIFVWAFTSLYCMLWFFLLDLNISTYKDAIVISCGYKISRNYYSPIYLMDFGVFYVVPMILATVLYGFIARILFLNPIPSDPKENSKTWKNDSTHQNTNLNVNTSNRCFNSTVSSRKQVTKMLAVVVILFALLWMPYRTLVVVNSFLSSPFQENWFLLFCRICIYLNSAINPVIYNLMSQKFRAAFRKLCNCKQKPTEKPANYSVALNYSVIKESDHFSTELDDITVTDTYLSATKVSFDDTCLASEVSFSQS
Chain of Thyrotropin receptor (Homo sapiens) (P16473 whole entry, looked up): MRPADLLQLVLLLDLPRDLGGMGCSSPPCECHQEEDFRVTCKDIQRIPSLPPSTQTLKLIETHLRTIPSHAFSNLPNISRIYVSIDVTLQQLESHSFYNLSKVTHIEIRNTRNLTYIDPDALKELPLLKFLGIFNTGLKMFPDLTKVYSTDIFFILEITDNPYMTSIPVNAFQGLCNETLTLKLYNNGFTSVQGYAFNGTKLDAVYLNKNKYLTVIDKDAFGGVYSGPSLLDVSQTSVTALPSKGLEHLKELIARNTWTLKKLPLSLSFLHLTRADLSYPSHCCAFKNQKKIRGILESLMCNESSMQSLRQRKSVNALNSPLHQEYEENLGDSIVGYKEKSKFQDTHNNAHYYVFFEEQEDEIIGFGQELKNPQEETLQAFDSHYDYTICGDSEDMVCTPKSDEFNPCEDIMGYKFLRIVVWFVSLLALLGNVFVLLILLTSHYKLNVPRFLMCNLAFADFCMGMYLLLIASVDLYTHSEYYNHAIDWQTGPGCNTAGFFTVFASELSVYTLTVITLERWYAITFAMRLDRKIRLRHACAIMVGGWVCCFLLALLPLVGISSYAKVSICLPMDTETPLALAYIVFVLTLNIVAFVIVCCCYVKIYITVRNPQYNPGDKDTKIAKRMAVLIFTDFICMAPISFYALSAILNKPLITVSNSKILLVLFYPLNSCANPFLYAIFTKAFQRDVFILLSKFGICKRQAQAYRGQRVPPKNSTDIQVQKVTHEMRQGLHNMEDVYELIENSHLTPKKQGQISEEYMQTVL
Chain of Progesterone receptor (Homo sapiens) (P06401 whole entry, looked up): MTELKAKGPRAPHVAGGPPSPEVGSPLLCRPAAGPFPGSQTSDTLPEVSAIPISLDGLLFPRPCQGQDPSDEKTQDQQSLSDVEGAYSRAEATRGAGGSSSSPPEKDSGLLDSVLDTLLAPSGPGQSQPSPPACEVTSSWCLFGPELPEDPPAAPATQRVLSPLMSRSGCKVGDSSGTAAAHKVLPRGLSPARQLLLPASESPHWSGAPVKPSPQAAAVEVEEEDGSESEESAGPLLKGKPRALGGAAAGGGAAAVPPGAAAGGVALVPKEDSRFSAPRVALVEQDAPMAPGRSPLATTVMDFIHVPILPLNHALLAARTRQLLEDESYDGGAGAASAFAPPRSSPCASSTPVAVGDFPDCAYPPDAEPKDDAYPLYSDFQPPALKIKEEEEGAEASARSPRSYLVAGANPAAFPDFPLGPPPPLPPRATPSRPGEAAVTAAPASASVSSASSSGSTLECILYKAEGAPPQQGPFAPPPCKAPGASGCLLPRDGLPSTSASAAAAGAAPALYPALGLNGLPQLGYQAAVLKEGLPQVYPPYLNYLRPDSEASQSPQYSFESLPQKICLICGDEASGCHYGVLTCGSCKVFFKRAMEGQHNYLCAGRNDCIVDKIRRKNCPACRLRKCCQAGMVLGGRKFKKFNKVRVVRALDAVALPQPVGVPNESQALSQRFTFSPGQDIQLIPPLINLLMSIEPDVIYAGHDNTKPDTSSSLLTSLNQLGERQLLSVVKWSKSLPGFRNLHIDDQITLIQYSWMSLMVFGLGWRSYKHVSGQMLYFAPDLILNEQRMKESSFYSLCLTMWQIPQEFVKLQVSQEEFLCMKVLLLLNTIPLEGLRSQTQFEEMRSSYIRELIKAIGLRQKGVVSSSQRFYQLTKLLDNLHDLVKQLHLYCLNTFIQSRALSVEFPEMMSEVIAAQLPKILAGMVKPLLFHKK
Chain of Estrogen receptor (Homo sapiens) (P03372 whole entry, looked up): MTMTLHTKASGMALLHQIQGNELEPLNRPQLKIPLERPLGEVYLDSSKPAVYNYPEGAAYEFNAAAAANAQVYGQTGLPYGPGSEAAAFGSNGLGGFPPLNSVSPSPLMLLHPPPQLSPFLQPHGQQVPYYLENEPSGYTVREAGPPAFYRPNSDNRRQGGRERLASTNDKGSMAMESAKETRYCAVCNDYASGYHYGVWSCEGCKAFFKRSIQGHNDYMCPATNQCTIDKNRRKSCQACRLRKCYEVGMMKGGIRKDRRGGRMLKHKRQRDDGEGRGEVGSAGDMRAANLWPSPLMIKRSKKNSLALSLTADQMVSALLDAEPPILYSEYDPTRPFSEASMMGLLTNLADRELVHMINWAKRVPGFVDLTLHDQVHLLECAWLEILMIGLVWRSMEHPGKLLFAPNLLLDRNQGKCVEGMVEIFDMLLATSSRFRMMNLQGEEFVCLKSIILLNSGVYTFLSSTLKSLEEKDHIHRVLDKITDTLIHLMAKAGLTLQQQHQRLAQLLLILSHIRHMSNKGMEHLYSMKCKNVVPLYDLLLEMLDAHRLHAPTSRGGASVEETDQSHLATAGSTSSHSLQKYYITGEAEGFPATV
Chain of Androgen receptor (Homo sapiens) (P10275 whole entry, looked up): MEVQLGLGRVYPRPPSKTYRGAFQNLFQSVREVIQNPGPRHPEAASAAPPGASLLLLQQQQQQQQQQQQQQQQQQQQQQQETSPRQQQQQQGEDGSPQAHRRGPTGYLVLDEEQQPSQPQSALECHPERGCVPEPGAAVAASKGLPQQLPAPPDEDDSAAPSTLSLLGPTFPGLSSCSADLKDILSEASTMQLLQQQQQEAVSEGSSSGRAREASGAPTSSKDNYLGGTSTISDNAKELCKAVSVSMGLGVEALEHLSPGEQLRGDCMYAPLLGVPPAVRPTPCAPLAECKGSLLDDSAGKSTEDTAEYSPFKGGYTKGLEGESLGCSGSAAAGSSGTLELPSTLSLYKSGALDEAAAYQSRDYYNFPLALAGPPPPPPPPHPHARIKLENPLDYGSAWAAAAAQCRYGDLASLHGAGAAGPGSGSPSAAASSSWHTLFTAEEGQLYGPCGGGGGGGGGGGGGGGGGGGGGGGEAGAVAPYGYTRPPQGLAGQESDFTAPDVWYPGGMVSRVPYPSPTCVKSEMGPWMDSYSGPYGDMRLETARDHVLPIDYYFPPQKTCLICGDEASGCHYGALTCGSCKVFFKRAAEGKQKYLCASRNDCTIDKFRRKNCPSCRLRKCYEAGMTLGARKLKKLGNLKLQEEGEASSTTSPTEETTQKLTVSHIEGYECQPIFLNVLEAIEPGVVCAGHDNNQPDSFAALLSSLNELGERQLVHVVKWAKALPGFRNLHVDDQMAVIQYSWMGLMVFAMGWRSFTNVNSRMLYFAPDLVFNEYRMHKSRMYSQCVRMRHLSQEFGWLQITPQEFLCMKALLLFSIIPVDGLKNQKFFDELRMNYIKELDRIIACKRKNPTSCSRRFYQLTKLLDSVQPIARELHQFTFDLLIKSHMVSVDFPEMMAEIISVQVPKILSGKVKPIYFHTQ

For the compound `CC(C)O.CC(C)O.CCOC(=O)/C=C(\C)O.CCOC(=O)/C=C(\C)O.[Ti]`, the Potency result in assay [1], in assay [2], in assay [3], in assay [4], in assay [5] and in assay [6] was “inactive” each time. Besides, the Potency result in [7], in assay [8], in assay [9], in assay [10], in assay [11] and in assay [13] was “inactive” each time. Moreover, the compound was called inactive in [12].

In the case of `CC1CCC(=O)C1=O` (stereo unspecified), the Potency result in assay [1], in assay [2], in assay [3], in assay [14], in assay [5] and in [6] was “inactive” throughout. Also, the Potency result in assay [7], in assay [8], in assay [9], in assay [10], in assay [11] and in assay [13] was “inactive” throughout. In addition, the outcome in [12] was inactive.

Take `CCCCc1ncc(/C=C(\Cc2cccs2)C(=O)O)n1Cc1ccc(C(=O)O)cc1`: the Potency result in [1], in assay [2], in assay [3], in [5], in assay [6] and in assay [7] was “inactive” throughout. In addition, the Potency result in [15], in assay [8], in [9], in [10], in [11] and in assay [13] was “inactive” each time. The call in [12] and in assay [16] was inactive.

With `CC(=O)[O][Al][O]C(C)=O`, the Potency entry in [1], in assay [2], in assay [4], in [5], in assay [7] and in assay [15] was “inactive” throughout. For the same compound, the Potency result in assay [8], in assay [9], in [10], in assay [11] and in assay [13] was “inactive” in each case. In assay [12], the compound was classed as inactive.

Take `C=CC(=O)OCCOCCOCCOCCOC(=O)C=C`: the Potency in assay [1] is 3.08 µM (active) and 6.06 µM (active); in assay [2], 61.4 µM (active) and 54 µM (active); in assay [7] it was 54.8 µM (active) and 68 µM (active). The Potency result in assay [4], in assay [14], in assay [5], in assay [15], in assay [13] and in [17] was “inactive” in each case. Also, the call in [12] and in [16] was inactive.

As to `C=C1C(=C/C=C2\CCC[C@]3(C)[C@@H]([C@H](C)/C=C/[C@@H](O)C4CC4)CC[C@@H]23)C[C@@H](O)C[C@@H]1O`, the Potency in assay [1] was 0.0007 µM (active); in assay [3], 26.6 µM (active); in [8], 11.9 µM (active). In addition, the Potency result in assay [18], in assay [14], in assay [5], in assay [11] and in assay [13] was “inactive” in each case. The compound was classed as inactive in assay [12].

Take `CCCCCCCC#N`: the Potency in [1] is 30.6 µM (active). For the same compound, the Potency entry in assay [2], in [3], in [4], in [5], in [6] and in assay [7] was “inactive” in each case. The Potency entry in [15], in [8], in [9], in assay [11], in assay [13] and in assay [17] was “inactive” throughout. Also, the compound was classed as inactive in assay [12] and in [16].

For `CCOC(=O)C(F)(F)F`, the Potency entry in [1], in assay [2], in assay [3], in assay [5], in [6] and in [7] was “inactive” each time. In addition, the Potency entry in [15], in assay [8], in assay [9], in assay [10], in assay [11] and in assay [13] was “inactive” in each case. Also, the Potency result in [17] was “inactive”. For the same compound, the result in assay [12] and in assay [16] was inactive.

As to `CCCCCCOC(=O)NC(=N)c1ccc(NCc2nc3cc(C(=O)N(CCC(=O)OCC)c4ccccn4)ccc3n2C)cc1`, the Potency is 1.19 µM (active) in assay [1]; 11.9 µM (active) in [3]; 11.9 µM (active) in [4]; 26.6 µM (active) in assay [7]; 21.1 µM (active) in assay [9]; 18.8 µM (active) in assay [10]. Besides, the Potency entry in assay [14], in assay [5], in assay [15] and in [17] was “inactive” each time. Besides, the compound was classed as inactive in [16].

In the case of `O=C(Nc1ccccc1)c1ccccc1O`, the Potency is 54.5 µM (active) in assay [1] and 61.1 µM (active) in assay [2]. Also, the Potency entry in assay [18], in assay [15], in assay [9] and in assay [13] was “inactive” in each case. Moreover, the call in assay [12] and in assay [16] was inactive.
